Test results as given in PubChem BioAssay (EPA / NIEHS).
Active and inactive are the calls of the source. The calls were made as follows: active = hit-call score of the fitted dose curve at least 0.9, where 1 is the maximum; inactive = score below 0.9.

These compounds were tested on Tumor necrosis factor receptor 1 (TNFRSF1A), TNFRSF1A (gene 7132) (assay: LTEA_HepaRG_TNFRSF1A: Life Technologies and Expression Analysis (LTEA) Assay for Tumor necrosis factor receptor 1 (TNFRSF1A) using HepaRG (AID 2283535)). Conditions: mRNA level, 48 h; actives raise or lower the signal.
Method: LTEA_HepaRG is a cell based, multiplexed-readout assay that uses HepaRG, a human liver cell line, with measurements taken at 48 hours after chemical dosing on a 96-well plate.LTEA_HepaRG_TNFRSF1A is one of 102 assay component(s) measured in the LTEA HepaRG cell culture assay. It is a marker of Cell proliferation, survival, death.Data from the assay component LTEA_HepaRG_TNFRSF1A was analyzed into 1 endpoint. This assay endpoint, LTEA_HepaRG_TNFRSF1A, was analyzed with bidirectional fitting relative to DMSO as the negative control and baseline of activity. Using a type of inducible reporter, measures of mRNA induction for gain or loss-of-signal activity can be used to understand regulation of transcription factor activity. To generalize the intended target to other relatable targets, this assay endpoint is annotated to the cytokine receptor intended target family, where the subfamily is TNF receptor.
A total of 1060 chemcials from the ToxCast library were tested in eight-point concentration-response experiments. Cell culture and cytotoxicity assays were conducted at Thermo Fisher Scientific's Custom Services facility (Madison, WI). A single lot of human HepaRG cells (Thermo Fisher Scientific, Frederick, MD) was used for the cell culture experiments. 96-well format collagen type I coated plates of human HepaRG cells were prepared using established methods. Briefly, cryopreserved HepaRG cells were thawed, plated at a density of approximately 100,000 cells/well in HepaRG Thaw, Plate, and General Purpose media (HPRG770, Thermo Fisher Scientific), and incubated for 48 hours. 0.5% DMSO was selected as vehicle control to balance the requisite need of DMSO in HepaRG cultures to maintain differentiation (for example, baseline metabolism, proportions of hepatocytes vs. cholangiocytes), while enabling further hepatic receptor pathway activation (for example, PXR and CAR) in response to chemical exposure. 48 hours after plating, the culture medium was replaced with HepaRG Serum-Free Incudtion Media. Cells were exposed to each test chemical in duplicate and maintained in CO2 incubators for another 48 hours. Chemical plates were thawed to room temperature and 200x concentrations of treatment groups were prepared. 8-point conentration-reponse curves were made with the highest exposure at 100 uM, followed by half-log dilutions, all in 0.5% DMSO. Each test plate contained variouse controls, induction positive controls (1mM phenobarbital), cytotoxicity positive controls ([…] aflatoxin B1), vehicle controls (0.5% DMSO), and total lysis controls (0.5% DMSO). Cell morphology images were taken using an Essen IncuCyte FLR automated microscope, with six 96-well plates imaged in about 24 minutes. Images were captured and exported and JPEG files. Spent culture media was transfered to black-well plates for the LDH assay, and remaining media was sorted at -80 C for later use. Cells were treated with RLT buffer and frozen until shipped for gene expression analysis. Total RNA was isolated from the cell suspension in 75 uL of Buffer RLT (Qiagen, Germantown, MD 20874) by Quintiles/Expression Analysis (Durham, NC) using a custom isolation procedure. Total RNA from each plate well was transferred to a preamplification plate. Fluidigm's 96.96 Dynamic ArrayTM (Fluidigm, Amsterdam, the Netherlands) technology was used for gene expression analyses by quantitative reverse transcription polymerase chain reaction (qRT-PCR, performed by Quintiles/Expression Analysis, Durham, NC)89. Standard TaqManTM Assays (Applied Biosystems/ThermoFisher Scientific, Foster City, CA) were used to assess the expression of 93 genes selected based on their selectivity and sensitivity to important hepatic receptors known to be modulated by environmental chemicals; importance in human hepatocyte functionality; and hepatotoxicity. […]

Row | SMILES | outcome | AC50
1 | CCNS(=O)(=O)C(F)(F)C(F)(F)C(F)(F)C(F)(F)C(F)(F)C(F)(F)C(F)(F)C(F)(F)F | inactive | –
2 | CN(C)c1ccccc1 | inactive | –
3 | CC(C)(C)OOC(C)(C)CCC(C)(C)OOC(C)(C)C | inactive | –
4 | CCCCCOC(=O)c1ccccc1C(=O)OCCCCC | inactive | –
5 | c1ccc(NNc2ccccc2)cc1 | inactive | –
6 | Clc1ccc(Cl)c(Cl)c1 | – | 50 µM (active)
7 | Cc1ccc([N+](=O)[O-])cc1 | inactive | –
8 | ClC1=C(Cl)[C@]2(Cl)[C@H]3[C@H]([C@@H]4C=C[C@H]3C4)[C@@]1(Cl)C2(Cl)Cl | inactive | –
9 | Cc1ccc(N=C=O)cc1N=C=O | inactive | –
10 | [O-][Cl+]O | inactive | –
11 | O=C(Oc1ccc(Br)cc1)N1CCN2CCC1CC2 | inactive | –
12 | Cc1cc(N=Nc2ccccc2C)ccc1N | inactive | –
13 | CCOc1cccc(C2(N3CCN(c4ccccc4)CC3)CCC(C)CC2)c1 (stereo not given) | inactive | –
14 | c1ccc(C2CO2)cc1 (stereo not given) | inactive | –
15 | CC(C)(O)c1cnn2c(-c3ccc(F)c(-c4c(F)cccc4C#N)c3)cnc2n1 | inactive | –
16 | C=CCc1ccc2c(c1)OCO2 | inactive | –
17 | CN(C)C(=O)Nc1ccc(Cl)cc1 | inactive | –
18 | O=P(OCCCl)(OCCCl)OCCCl | inactive | –
19 | CCCCOC(=O)c1ccccc1C(=O)OCc1ccccc1 | inactive | –
20 | ClCCOCCCl | inactive | –

Row | SMILES | outcome | AC50
21 | CCC12COCN1COC2 | inactive | –
22 | CCC(C)c1ccc(O)cc1 (stereo not given) | inactive | –
23 | O=Cc1ccco1 | inactive | –
24 | C[C@]12C=CC3=C4CCC(=O)C=C4CC[C@H]3[C@@H]1CC[C@@H]2O | inactive | –
25 | CNC(=O)Oc1cccc2c1OC(C)(C)C2 | inactive | –
26 | CCCCCCCCOC(=O)c1ccc(C(=O)OCCCCCCCC)c(C(=O)OCCCCCCCC)c1 | inactive | –
27 | CC(C)(C)C(O)(CCc1ccc(Cl)cc1)Cn1cncn1 (stereo not given) | inactive | –
28 | CCN(CC)N=O | inactive | –
29 | Oc1ccc2ccc3cccc4ccc1c2c34 | inactive | –
30 | C[N+](C)(C)CC1CO1 (stereo not given) | inactive | –
31 | CN(C)[C@@H]1C(=O)C(C(N)=O)=C(O)[C@@]2(O)C(=O)C3=C(O)c4c(O)cccc4[C@@](C)(O)[C@H]3C[C@@H]12 | inactive | –
32 | N#CC(Br)(Br)C(N)=O | inactive | –
33 | CN(C)c1ccc(C(=O)c2ccc(N(C)C)cc2)cc1 | inactive | –
34 | COC(=O)Nc1nc2ccccc2[nH]1 | inactive | –
35 | Nc1ccc([N+](=O)[O-])cc1 | inactive | –
36 | CCCCCCCCCCCCCN1CC(C)OC(C)C1 (stereo not given) | inactive | –
37 | c1ccc2c(c1)-c1cccc3cccc-2c13 | inactive | –
38 | CC(O)CCO (stereo not given) | inactive | –
39 | C1=Cc2cccc3cccc1c23 | inactive | –
40 | [As]#[In] | inactive | –
